High-throughput results from PubChem BioAssay.
Only some compounds are listed: those with a hit (about 5.6% of all), similar ones and a draw of the others.
PfG6PD inh: PfG6PD (Plasmodium falciparum) enzyme inhibition; PfGluPho enzyme, NADPH resazurin-diaphorase fluorescence; inhibition, % at 20 µM; 350,000 tested, 0.78% active; AID 504690;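 active means inhibition reaching at least a set limit at 20 µM in the primary screen, cut at about 59% in these data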;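 further: 0% = DMSO wells with substrate and 100% = DMSO wells lacking glucose-6-phosphate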
PHOSPHO1 block: blocks human PHOSPHO1 phosphatase activity | Q8TCT1 | recombinant PHOSPHO1, absorbance phosphatase assay | inhibition, % at 13.3 µM | 290,000 tested, 1.1% active | AID 1565; in the data active means inhibition above about 60%
Target sequence (Q8TCT1 whole entry, looked up): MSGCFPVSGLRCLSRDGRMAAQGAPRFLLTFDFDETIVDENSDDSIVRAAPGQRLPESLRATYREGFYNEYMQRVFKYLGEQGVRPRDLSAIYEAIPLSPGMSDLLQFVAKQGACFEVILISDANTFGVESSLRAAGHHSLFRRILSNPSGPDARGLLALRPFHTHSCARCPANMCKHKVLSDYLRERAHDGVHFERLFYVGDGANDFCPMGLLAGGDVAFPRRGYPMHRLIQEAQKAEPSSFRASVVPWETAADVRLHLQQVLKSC
M18AAP inhibitor: blocks P. falciparum M18 aspartyl aminopeptidase | recombinant PfM18AAP, H-Glu-NHMec fluorogenic cleavage | inhibition, % at 7.35 µM | 290,000 tested, 1.2% active | AID 1822;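 active means inhibition above the campaign mean inhibition over all tested compounds plus 3 SD, cut at about 28% in these data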;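 further: 0% = plate median of test compound wells and 100% = 2 mM ZnCl2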
ALR H2O2 inh: inhibitors of human sulfhydryl oxidase ALR | P55789 | purified ALR, DTT oxidation, H2O2 HRP-luminol luminescence | inhibition, % (no concentration beside the values) | 290,000 tested, 3.8% active;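 active means mean replicate inhibition above about 79%, with every replicate also reaching it, limit read from the data; inconclusive means only one of the two criteria met; inactive means mean below limit and not every replicate reaching it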
Target sequence (P55789 whole entry, looked up): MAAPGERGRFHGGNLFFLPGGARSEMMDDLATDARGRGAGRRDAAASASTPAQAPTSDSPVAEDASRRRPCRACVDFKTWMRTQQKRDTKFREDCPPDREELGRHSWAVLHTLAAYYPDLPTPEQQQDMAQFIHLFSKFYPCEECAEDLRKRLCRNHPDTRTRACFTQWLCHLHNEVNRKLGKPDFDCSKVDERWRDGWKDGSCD
H9c2 protect: protects H9c2 cardiomyocytes from peroxide injury. H2O2 injury protection, ATPLite, 2 h. protection from H2O2 cell death, % at 20 µM. 360,000 tested, 0.63% active;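 active means compounds giving at least 50% protection of heart cells from peroxide-induced death in the single-dose screen, raw or plate-pattern-corrected value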;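 further: 0% = DMSO wells with peroxide and 100% = DMSO wells without peroxide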
Active calls of the source: *; ? = inconclusive; . = no result given.

SMILES	PfG6PD inh	PHOSPHO1 block	M18AAP inhibitor	ALR H2O2 inh	H9c2 protect
COC(=O)C(C)N1C(=O)S/C(=C\c2ccc(-c3ccc(C(=O)O)cc3C)o2)C1=O (configuration not stated)	4	52	3	98*	-4
CC(C)=NNc1nc(-c2ccccc2)cs1	16	3	13	97*	-2
CCCn1nc(C(=O)NNC(=O)Cc2ccc(S(=O)(=O)N3CCOCC3)s2)c2ccccc2c1=O	-24	.	.	-15	1
COc1ccc(-c2cc3nc(C)cc(N4CCN(C(=O)c5ccoc5)CC4)n3n2)cc1	19	.	.	.	54*
CN(C)c1ccc(CN(C(=O)c2cccs2)C2CCS(=O)(=O)C2)cc1 (configuration not stated)	6	28	11	93*	-4
O=C1c2ccccc2CSc2c(O)cccc21	18	.	.	80*	3
CC(OC(=O)C1=COCCO1)C(=O)NC1CCCC(C)C1C (configuration not stated)	4	.	.	.	2
Cc1oc(C(=O)Nc2ccc(C(=O)O)cc2)cc1COc1ccccc1	-21	0	6	97*	-4
CC(=O)Nc1ccc(S(=O)(=O)NC2(C(F)(F)F)NC(=O)N(CC(C)C)C2=O)cc1 (configuration not stated)	-10	-1	5	-27	12
CCOc1ccccc1C(=O)N[C@H](C(=O)OCC(=O)Nc1nnc(-c2ccccc2)o1)C(C)C	-27	.	.	.	27
O=C(CCSc1ccc(Cl)cc1)c1cccs1	11	21	8	46	-31
Cc1ccc(NCCNc2ccc(C)cc2)cc1	11	-6	-9	99*	-4
FC(F)(F)c1cccc(-n2c(Cn3nnc4ccccc43)n[nH]c2=S)c1	24	-53	19	44	4
CCCOc1ccc(C(C)=O)cc1CSc1nc(O)cc(=O)[nH]1	-34	20	-1	99*	7
CN1C/C(=C\c2ccc(N3CCOCC3)cc2)C(=O)/C(=C/c2ccc(N3CCOCC3)cc2)C1	7	3	20	79*	4
O=C(CCn1c(=S)[nH]c2ccccc2c1=O)NCCCN1CCOCC1	-2	4	0	8	4
COc1cc(CNc2ncc(-c3ccc(Br)cc3)n2C)cc(OC)c1O	33	20	11	86*	-2
COc1ccc2[nH]c(C)c(CCN3C(=O)C4C5C=CC(C5)C4C3=O)c2c1 (configuration not stated)	-2	-7	2	96*	-14
CC(C)NC(=O)c1cc2nc(-c3ccco3)cc(C(F)(F)F)n2n1	-7	1	-1	4	-2
Cc1ccc2nc(Cl)c(/C=N/NC(=O)c3ccccc3O)cc2c1	-7	5	-1	97*	-1
CCCCOC(=O)c1ccc(NC(=O)COC(=O)C2CC2C)cc1 (configuration not stated)	15	.	.	.	-16
COc1cc(NC(=O)c2cc(-c3cc(F)ccc3OC(C)C)n[nH]2)cc(OC)c1OC	.	.	.	.	4
Cc1ccccc1NC(=O)CSc1nc(O)cc(=O)n1C	14	13	3	99*	1
CNC(=S)N1N=C(c2cccs2)CC1c1ccc(F)cc1 (configuration not stated)	-25	-2	2	-7	-2
COc1cccc2c3c(c(=O)[nH]c12)CCC(C)(C)O3	-20	-20	-1	98*	-6
SMILES	PfG6PD inh	PHOSPHO1 block	M18AAP inhibitor	ALR H2O2 inh	H9c2 protect
COCCNC(=O)CS(=O)Cc1nc(-c2ccc(Cl)cc2)oc1C (configuration not stated)	-8	-2	-1	.	-3
COc1ccc(NC(=O)CCN(c2ccc(OC)cc2)S(=O)(=O)c2ccc(C)c(C)c2)cc1	5	.	.	.	-9
C#C[C@]1(O)CC[C@H]2[C@@H]3[C@H](C)CC4=C(CCC(=O)C4)[C@H]3CC[C@@]21C	.	.	.	-7	.
CCc1ccc(-n2c(SCC(=O)c3ccc4c(c3)NC(=O)CO4)nc3ccccc3c2=O)cc1	-2	60*	-9	9	10
CCOc1cccc(C2/C(=C(/O)c3ccc4c(c3)CC(C)O4)C(=O)C(=O)N2Cc2cccnc2)c1 (configuration not stated)	0	18	3	3	2
CCCC(C)NC(=O)CSc1nnc(-c2c[nH]c3ccccc23)o1 (configuration not stated)	8	73*	-2	-3	-2
O=C(c1cccnc1)n1nc(NCc2ccccc2)nc1NCc1ccccc1	19	48	28*	-2	19
Cc1cc(C)nc(NS(=O)(=O)c2ccc(NC(=O)NC3CCCCC3)cc2)n1	-1	7	4	98*	0
COc1cc(OC)cc(C(=O)N2CCC(N3CCN(c4ccccc4)CC3)CC2)c1	-4	22	4	82*	7
C=CCn1c(SCc2nc3ccccc3[nH]2)nnc1-c1ccccn1	15	35	0	-33	4
COc1cccc(-c2nnc(SCC(=O)OC(C)C)n2Cc2ccco2)c1	5	72*	-6	-2	3
Cc1cccc(OCC(=O)NCC(=O)N/N=C/c2cc(Br)ccc2OCc2ccccc2)c1	19	-2	-3	-3	0
c1ccc2c(c1)OCCc1c-2[nH]c2ccccc12	22	18	2	96*	-9
O=C(NNc1cccc(Cl)n1)c1ccc(Cl)nc1	6	-18	26	26	5
CC(C)N1C(=O)S/C(=C/c2ccc3c(c2)n(C)c(=O)n3C)C1=O	11	23	1	.	63*
Cn1c(=O)oc2cc(S(=O)(=O)N3CCN(Cc4ccc5c(c4)OCO5)CC3)ccc21	-6	72*	1	-8	0
c1cnc2c(c1)ccc1cccnc12	-18	40	0	.	60*
O=C1C(CN2CCCC2)CCCC1CN1CCCC1 (configuration not stated)	23	.	.	.	-18
Clc1ccc(/C=N/Nc2nn[nH]n2)cc1	4	-13	5	.	-3
COc1ccc2[nH]c(C(=O)O)c(CCN3C(=O)c4ccc(C(=O)O)cc4C3=O)c2c1	-3	9	-13	-23	7
CCN1CCc2c(sc(NC(=S)NC(=O)c3ccc(Cl)cc3)c2C(N)=O)C1	48	67*	14	7	2
COc1cc2cc(c1Cl)N(C)C(=O)CC(OC(=O)C(C)N(C)C(C)=O)C1(C)OC1C(C)C1CC(O)(NC(=O)O1)C(OC)C=CC=C(C)C2 (configuration not stated)	14	.	.	.	4
CCN(CCCNC(=O)CCNC(=O)Cn1cnc2ccccc2c1=O)c1ccccc1	7	28	3	99*	1
Cc1ccc(NC(=S)NCCc2ccccc2)nc1	21	-127	29*	10	-11
C[C@@H]1CNC(=O)c2c(C(=O)N[C@@H](Cc3c[nH]c4ccccc34)C(=O)OC(C)(C)C)ncn21	2	.	.	.	43
O=C(NCc1cccs1)C1CCC(=O)N(Cc2cccc(C(F)(F)F)c2)C1 (configuration not stated)	-14	33	-7	-3	3
CN(C)S(=O)(=O)c1cccc(NC(=O)c2ccccc2SCC(=O)N2CCCC2)c1	18	.	.	.	-6
C/C(=N/NC(=O)CSc1nc2ccccc2s1)c1ccncc1	20	45	0	6	-2
CC(C)(CNC(=O)c1cccc(F)c1)CNC(=O)c1cccc(F)c1	-8	.	.	-14	-4
Cc1cc(OC(=O)c2ccco2)c2c(C)cc(=O)oc2c1	0	5	1	9	-2
